TRPML1 ag = agonists of human TRPML1 channel. TRPML1-expressing cells, Ca2+ dye fluorescence, FDSS. 410,000 tested, 0.12% active. AID 624414. Q9GZU1. activation, % (no concentration beside the values); in the data active = activation above about 50%; inconclusive = mostly about 30% to 49%; note: 0% is about no effect
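Calcium fluorescence on an FDSS kinetic reader gave the read-out. Tet-induced TRPML1-DL cells were plated overnight, dye-loaded (Ca8 with quencher, 45-90 min, room temperature, dark), then read 110 s after compound addition, and again 110 s after 4uM final 54-4 (EC80).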
KCNH2 WT inh = inhibitors of human wildtype KCNH2 potassium channel | U2OS, BacMam KCNH2, thallium flux FluxOr; hits give low values | AID 720551 | 340,000 tested, 0.37% active | activity change, % at 1.84 µM | Q12809;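 active = maximum activity change below -70%; inconclusive = maximum activity change between -70% and -50%; inactive = maximum activity change above -50%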; note: % is set by controls: 0 for no effect and ±100 for the full control effect
Target sequence (Q12809 whole entry, looked up): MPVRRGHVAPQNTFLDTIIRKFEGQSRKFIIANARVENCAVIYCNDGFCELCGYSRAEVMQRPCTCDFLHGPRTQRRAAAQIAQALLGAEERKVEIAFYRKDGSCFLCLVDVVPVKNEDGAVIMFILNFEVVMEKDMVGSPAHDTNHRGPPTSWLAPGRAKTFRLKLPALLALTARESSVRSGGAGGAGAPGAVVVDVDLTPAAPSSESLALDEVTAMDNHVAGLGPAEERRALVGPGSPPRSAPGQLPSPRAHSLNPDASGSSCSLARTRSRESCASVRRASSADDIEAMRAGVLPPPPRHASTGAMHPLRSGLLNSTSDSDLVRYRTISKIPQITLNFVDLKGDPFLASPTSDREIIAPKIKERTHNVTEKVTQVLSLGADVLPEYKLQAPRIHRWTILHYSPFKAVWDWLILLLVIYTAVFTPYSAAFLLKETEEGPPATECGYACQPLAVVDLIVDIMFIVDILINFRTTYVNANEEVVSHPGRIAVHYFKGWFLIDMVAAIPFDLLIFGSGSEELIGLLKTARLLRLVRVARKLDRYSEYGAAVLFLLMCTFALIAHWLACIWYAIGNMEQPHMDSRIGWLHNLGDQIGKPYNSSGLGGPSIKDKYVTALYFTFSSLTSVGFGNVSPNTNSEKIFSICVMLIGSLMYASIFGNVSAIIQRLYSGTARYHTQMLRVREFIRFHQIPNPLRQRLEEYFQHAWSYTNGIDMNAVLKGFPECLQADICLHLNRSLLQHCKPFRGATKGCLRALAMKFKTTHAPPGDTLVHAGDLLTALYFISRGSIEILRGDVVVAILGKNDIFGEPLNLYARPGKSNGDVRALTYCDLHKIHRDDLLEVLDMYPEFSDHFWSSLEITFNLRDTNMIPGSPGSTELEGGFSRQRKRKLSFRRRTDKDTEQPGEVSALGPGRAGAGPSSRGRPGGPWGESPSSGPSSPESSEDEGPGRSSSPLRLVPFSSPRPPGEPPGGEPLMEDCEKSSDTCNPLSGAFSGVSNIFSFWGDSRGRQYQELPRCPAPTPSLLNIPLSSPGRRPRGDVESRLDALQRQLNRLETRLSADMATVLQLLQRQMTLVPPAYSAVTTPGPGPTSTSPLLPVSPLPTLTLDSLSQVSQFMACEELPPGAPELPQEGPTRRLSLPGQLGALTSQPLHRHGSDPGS
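U2OS cells transduced with wild-type KCNH2 virus are loaded with FluxOr dye for 45 min, and thallium flux is measured in kinetic reads before and after stimulation buffer. Rate constants are normalized to DMSO controls.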
TRPV1 potentiator = enhances activation of the human vanilloid receptor TRPV1 | Q8NER1 | TRPV1-expressing cells, Fluo-8 calcium influx, capsaicin EC20 potentiation | potentiation, % at 8.33 µM | 320,000 tested, 0.02% active; in the data active = potentiation above about 80%; inconclusive = between about 30% and that limit; note: 0% is about no effect
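TRPV1-expressing cells were cultured overnight at 35.5C and loaded with Fluo-8 calcium dye for 40 to 90 min at room temperature. After a 10 s baseline, compound was added and calcium influx was read kinetically for 3 min (ex 480/em 520 nm).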
KCNH2 3.1 inh = KCNH2 3.1 (human) potassium channel inhibition | U2OS KCNH2 3.1, thallium flux FluxOr; hits give low values | activity change, % (tested at about 1.8 µM) | 340,000 tested, 0.95% active;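 active = maximum activity change below -70%; inconclusive = maximum activity change from -70% to -50%; inactive = maximum activity change above -50%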;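 note: thallium influx rate constant from kinetic fluorescence after stimulation buffer; % is set by controls: 0 for no effect and ±100 for the full control effect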
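Virally transduced U2OS (3.1 isoform, 4 h infection in dark at RT) → overnight 37 C → FluxOr + Red40 in HBSS/HEPES, 45 min → stimulation buffer, 2 min kinetic read → rate constant vs DMSO controls.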
TRPV1 ag = agonists of human vanilloid receptor 1 (TRPV1); Q8NER1; TRPV1-expressing cells, Fluo-8 calcium influx, agonist mode; activation, % at 8.33 µM; 320,000 tested, 0.19% active; AID 540275; in the data active = activation above about 80%; inconclusive = between about 30% and that limit; note: 0% is about no effect
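Fluo-8 calcium influx in TRPV1-expressing cells, kinetic read (ex 480/em 520 nm). Compound added and read 3 min for agonist activity, followed by capsaicin at EC20 final and 2 min further read for enhancement.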
TRPML1 inh = blocks the human TRPML1 channel; Q9GZU1; activity change, negative = inhibition, % (no concentration beside the values); TRPML1-inducible cells, Ca2+ dye fluorescence, FDSS; hits give low values; inhibition of EC80 agonist-evoked calcium signal; 390,000 tested, 0.02% active; in the data active = activity change below about -50%; inconclusive = between about -30% and that limit;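 note: stimulus is agonist 54-4 at its EC80 concentration; % is set by controls: 0 for no effect and ±100 for the full control effect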
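Tet-induced TRPML1-DL cells loaded with Ca8 no-wash calcium dye were read kinetically on FDSS. Compound addition was followed by EC80 agonist 54-4 (4 uM final); inhibition was read over 110 s.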
Starred values were filed as active, the others as inactive; ? = inconclusive; / = no result shown. Shown are actives, neighbours in structure and some others; about 1.3% of the full set was active somewhere.

SMILES	TRPML1 ag	KCNH2 WT inh	TRPV1 potentiator	KCNH2 3.1 inh	TRPV1 ag	TRPML1 inh
Cc1nc(N2CCCCC2)c2c(C)c(C(=O)Nc3ccccc3C(F)(F)F)sc2n1	1	22	-21	/	89*	4
CSc1ccc(NC(=O)NCCCN2CCC(Cc3ccccc3)CC2)cc1	1	-48	-1	-106*	0	66
CCC(Sc1nc(-c2ccccc2)[nH]c1S(=O)(=O)c1ccc(C)cc1)C(=O)O (configuration not stated)	0	/	/	/	/	2
CC/C(=C/c1ccccc1OC)c1cc(-c2ccccc2)cc2oc3ccccc3c12	1	/	/	/	/	/
Cc1ccccc1NC(=O)CCN1CCN(C/C=C/c2ccccc2)CC1	-1	24	?	-85*	-1	-9
Nc1cc([N+](=O)[O-])cc(N)c1N	-1	/	/	/	/	/
Cc1noc(C)c1S(=O)(=O)Nc1c(C)n(C)n(-c2ccccc2)c1=O	0	-79*	-8	-26	3	-8
COc1ccc(-c2cc(C)no2)cc1S(=O)(=O)Nc1c(C)cc(C)cc1C	1	/	/	/	/	60
CCOCCCN(C)C1CCN(C(=O)c2oc3ccccc3c2NC(=O)c2ccc(F)cc2)CC1	0	-82*	5	-92*	3	-13
COc1ccc(C(=O)Nc2cc3c4c(c2)CC(=O)N4CCC3)cc1	55*	-3	-15	-33	1	?
Cc1nc(N2CCN(c3ccccn3)CC2)c2c(C)c(C(=O)Nc3ccc(Br)cc3C)sc2n1	55*	-42	11	-99*	-2	1
O=C(Nc1ccc(Cl)cc1)c1ccc2ncsc2c1	0	3	-7	9	?	-2
CCOC(=O)C1(CCOc2ccccc2)CCN(Cc2cc(OC)ccc2OC)CC1	/	-80*	-5	-88*	4	/
COc1ccc(CC2(CO)CCN(Cc3cnn(-c4ccccc4)c3)CC2)cc1	3	-45	-4	-89*	4	8
CCc1cccc(CC)c1NC(=O)/C(C#N)=C/c1ccccc1C(F)(F)F	0	-7	6	1	16	-12
COc1ccc(NC(=O)NCCN2CCc3ccccc3C2)cc1	0	7	-8	13	0	10
CCn1cc(CN2CCC(n3nccc3NC(=O)c3ccccc3OC)CC2)cn1	-1	-2	17	-41	2	-1
Cn1cc(/C=C/c2ccc3ccccc3n2)c2ccccc21	9	/	/	/	/	/
OCCC1CN(Cc2cccn2-c2nccs2)CCN1Cc1ccccc1 (configuration not stated)	1	14	-1	-41	5	-12
CCN(Cc1ccc(OC)c(COC)c1)CC1CCCN(CCc2cccc(F)c2)C1 (configuration not stated)	0	50	?	-72*	-6	5
O=C(NC1CC(=O)N(c2ccccc2)C1)c1ccc(S(=O)(=O)N2CCCCC2)cc1 (configuration not stated)	0	/	/	/	/	-7
CN(C)CCN(C(=O)/C=C/c1cccs1)c1nc2ccc(Br)cc2s1	1	-10	2	-73*	-3	11
O=C1Nc2c(c(=O)[nH]c(=O)n2-c2ccc(Cl)cc2)C1(NS(=O)(=O)c1ccccc1)C(F)(F)F (configuration not stated)	-1	/	/	/	/	-2
CCC(Sc1nnc(C)n2c1cc1occc12)C(=O)Nc1ccccc1OC (configuration not stated)	1	/	/	/	/	-9
CN(C)c1ccc(/C=C/c2ccnc3ccc(N)cc23)cc1	9	/	/	/	/	/
SMILES	TRPML1 ag	KCNH2 WT inh	TRPV1 potentiator	KCNH2 3.1 inh	TRPV1 ag	TRPML1 inh
COc1ccc(C)cc1NC(=O)C(Sc1nnc(Nc2cc(C)ccc2OC)s1)c1ccccc1 (configuration not stated)	1	-121*	18	-11	2	5
O=[N+]([O-])c1cc(S(=O)(=O)Nc2ccccc2)ccc1-n1nnc2ccccc21	0	-210*	5	-183*	5	65
CCc1ccccc1OCCCOc1ccc(OC)cc1	2	-1	10	-99*	-2	-9
Cc1ccccc1Cn1ccn(-c2ccc(F)c(F)c2)c(=O)c1=O	-1	/	/	/	/	-1
CCCC(=O)Nc1ccc(Nc2ccccc2)cc1	0	-71*	0	-5	3	3
C[N+]1(CC(=O)c2ccc(Br)cc2)CCOCC1	0	/	/	/	/	/
CCC(c1nnc(SCCNCCO)n1CCN1CCOCC1)N(C)C (configuration not stated)	0	-6	1	-177*	0	-2
Cc1c(NS(C)(=O)=O)c(=O)n(-c2ccccc2)n1C	0	0	5	4	1	-16
CCCSC1=C(C#N)C(c2ccccc2C)CC(=O)N1 (configuration not stated)	-1	3	-10	0	14	2
COCCn1c(=O)[nH]c2cc(C(=O)N3CCN(c4cc(C)ccc4C)CC3)ccc2c1=O	0	-3	0	-80*	1	-10
CC(C)(C)c1ccc(NC(=O)N2CCN(c3ccc([N+](=O)[O-])cn3)CC2)cc1	2	3	1	-103*	?	20
Cc1ccc(CN2CCN(Cc3cccc(-n4cccn4)c3)CC2CCO)cc1 (configuration not stated)	0	-26	-2	-87*	7	3
CC(=O)c1cccc(NC(=O)COc2ccccc2C(=O)Nc2ccccc2)c1	-1	/	/	/	/	/
CCOC(=O)C1(CCOc2ccccc2)CCN(Cc2cccs2)CC1	1	?	-4	-86*	2	6
CC1CCN(CCOCCOc2ccc(Br)cc2Cl)CC1	2	0	-1	?	3	2
CCC(C)c1ccc(NC(=O)c2ccco2)cc1 (configuration not stated)	/	-21	6	-3	82*	/
Cc1cccc2sc(N(Cc3cccnc3)C(=O)c3cccs3)nc12	1	/	/	/	/	13
CCN(CC)c1ccc2cc(C(C)=O)c(=O)oc2c1	72*	17	-30	-28	?	0
COc1ccc(N(CC(=O)NCCSCc2ccccc2Cl)S(C)(=O)=O)cc1Cl	-1	-1	12	-74*	-2	-4
Cc1cccc(C)c1NC(=S)N/N=C1\CC2CC=CC12 (configuration not stated)	1	7	5	-131*	2	33
Cc1cc(-c2ccc(C)c(S(=O)(=O)N(C)c3ccc(C)c(C)c3)c2)on1	0	/	/	/	/	1
O=C(c1ccc(F)cc1)C1CCN(Cc2ccc(F)cc2)CC1	0	6	-18	-7	?	-2

Source: PubChem BioAssay
